Laboratory results published in PubChem BioAssay AID1159580 (chemical genetic matrix, 2015).
Values joined by “and” are separate entries in the source; they are usually repeats but may differ in a detail not shown here. Identical values can stand only once. Screen size: about 5,500 compounds; about 2,000 (36%) were called active. Inconclusive results (about 18%) are left out. Cut-off read from the data, not from the text of the source: active = normalized growth mostly below about 0.91 (no sharp cut-off); inconclusive = no clear call, values can overlap the other calls; inactive = mostly above about 0.92. This is one part of the list.

Assay: chemical genetic growth profiling, strain panel (AID 1159580);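 note: tested at 20 µM; growth read once vehicle control cultures reached saturation at 30 °C; 1 = growth at the plate median or of vehicle wells; lower values mean less growth of the strain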
Details: S. cerevisiae deletion strains, growth OD

Measured: normalized growth

CC(=O)Oc1cc(OC(C)=O)c2c(c1)O[C@H](c1ccc(OC(C)=O)c(OC(C)=O)c1)[C@H](OC(C)=O)C2
inactive: locus YAL013W, strain DEP1, active compounds read low 1.01 | locus YAL021C, strain ccr4, active compounds read low 1 | locus YAL026C, strain drs2, active compounds read low 1.01 | locus YAL030W, strain snc1, active compounds read low 1 | locus YBL061C, strain skt5, active compounds read low 0.994 | locus YBR009C, strain hhf1, active compounds read low 0.965 | locus YBR021W, strain FUR4, active compounds read low 1 | locus YBR023C, strain chs3, active compounds read low 0.998 | locus YBR171W, strain sec66, active compounds read low 0.999 | locus YBR229C, strain ROT2, active compounds read low 1.01 | locus YBR231C, strain swc5, active compounds read low 1.01 | locus YBR279W, strain paf1, active compounds read low 0.985 | locus YCL011C, strain gbp2, active compounds read low 0.982 | locus YCL016C, strain dcc1, active compounds read low 0.971 | locus YCL029C, strain bik1, active compounds read low 1.02 | locus YCL061C, strain MRC1, active compounds read low 0.999 | locus YCL069W, strain vba3, active compounds read low 1 | locus YCR088W, strain abp1, active compounds read low 1 | locus YDL005C, strain med2, active compounds read low 1.01 | locus YDL035C, strain GPR1, active compounds read low 1.01 | locus YDL040C, strain nat1, active compounds read low 1 | locus YDL074C, strain BRE1, active compounds read low 1.01 | locus YDL101C, strain DUN1, active compounds read low 1.01 | locus YDL185W, strain tfp1, active compounds read low 1.03 | locus YDL192W, strain arf1, active compounds read low 1.02 | locus YDR001C, strain nth1, active compounds read low 0.999 | locus YDR069C, strain doa4, active compounds read low 1 | locus YDR101C, strain arx1, active compounds read low 1.02 | locus YDR137W, strain rgp1, active compounds read low 1.02 | locus YDR159W, strain sac3, active compounds read low 1.02 | locus YDR162C, strain NBP2, active compounds read low 1 | locus YDR195W, strain ref2 1.04 | locus YDR297W, strain sur2, active compounds read low 0.996 | locus YDR318W, strain mcm21, active compounds read low 1.03 | locus YDR334W, strain swr1, active compounds read low 1 | locus YDR335W, strain msn5, active compounds read low 1 | locus YDR388W, active compounds read low 1.03 | locus YDR392W, strain spt3, active compounds read low 0.964 | locus YDR502C, strain sam2, active compounds read low 1.02 | locus YEL003W, strain gim4, active compounds read low 1 | locus YEL037C, strain rad23, active compounds read low 1 | locus YEL061C, strain CIN8 (second series), active compounds read low 0.997 | locus YEL061C, strain CIN8, active compounds read low 1 | locus YER015W, strain faa2, active compounds read low 0.983 | locus YER016W, strain bim1, active compounds read low 1 | locus YER110C, active compounds read low 1.03 | locus YER111C, strain swi4, active compounds read low 0.995 | locus YER155C, strain BEM2 (second series), active compounds read low 1.05 | locus YER155C, strain BEM2, active compounds read low 0.999 | locus YER167W, strain BCK2, active compounds read low 1.02 | locus YFR010W, strain ubp6, active compounds read low 0.998 | locus YGL078C, strain dbp3, active compounds read low 1.02 | locus YGL086W, strain mad1, active compounds read low 0.997 | locus YGL167C, strain pmr1, active compounds read low 0.998 | locus YGL173C, strain kem1, active compounds read low 1 | locus YGL227W, strain vid30, active compounds read low 0.991 | locus YGL240W, strain doc1, active compounds read low 1.04 | locus YGL248W, strain PDE1, active compounds read low 1.01 | locus YGL253W, strain hxk2, active compounds read low 0.984 | locus YGR078C, strain PAC10, active compounds read low 1 | locus YGR135W, strain pre9, active compounds read low 1.02 | locus YGR252W, strain gcn5, active compounds read low 1.05 | locus YHR013C, strain ard1, active compounds read low 0.999 | locus YHR027C, strain rpn1, active compounds read low 0.999 | locus YHR030C, strain SLT2, active compounds read low 1.01 and 0.946 | locus YHR079C, strain IRE1 (second series), active compounds read low 1.03 | locus YHR079C, strain IRE1, active compounds read low 0.968 | locus YHR094C, strain hxt1, active compounds read low 1.02 | locus YHR129C, strain ARP1, active compounds read low 1.01 | locus YHR142W, strain chs7, active compounds read low 0.944 | locus YHR200W, strain rpn10, active compounds read low 1.03 | locus YIL066C, strain RNR3, active compounds read low 0.999 | locus YIL073C, strain SPO22, active compounds read low 1.1 | locus YIL125W, strain kgd1, active compounds read low 1.01 | locus YIR030C, strain dcg1, active compounds read low 1.03 | locus YJL092W, strain hpr5, active compounds read low 1 | locus YJL095W, strain BCK1 (second series), active compounds read low 0.99 | locus YJL095W, strain BCK1, active compounds read low 1 and 0.959 | locus YJL115W, strain asf1, active compounds read low 1 | locus YJL129C, strain trk1, active compounds read low 0.999 | locus YJL134W, strain LCB3, active compounds read low 1.01 | locus YJL154C, strain vps35, active compounds read low 1 | locus YJL164C, strain tpk1, active compounds read low 0.984 | locus YJL166W, strain qcr8, active compounds read low 1 | locus YJL168C, strain set2, active compounds read low 1.03 | locus YJL187C, strain SWE1 (second series), active compounds read low 1.01 | locus YJL187C, strain SWE1, active compounds read low 1.01 | locus YJR043C, strain POL32, active compounds read low 1.01 | locus YJR066W, strain TOR1, active compounds read low 0.935 | locus YJR075W, strain HOC1, active compounds read low 1.02 | locus YKL009W, strain mrt4, active compounds read low 1.02 | locus YKL068W, active compounds read low 1.01 | locus YKL085W, strain MDH1 (second series), active compounds read low 1.01 | locus YKL085W, strain MDH1, active compounds read low 1.01 | locus YKL160W, strain elf1, active compounds read low 1.01 | locus YKR001C, strain vps1, active compounds read low 1.02 | locus YKR026C, strain gcn3, active compounds read low 0.994 | locus YKR091W, strain srl3, active compounds read low 0.994 | locus YLL001W, strain dnm1, active compounds read low 0.985 | locus YLL026W, active compounds read low 0.999 | locus YLL041C, strain sdh2, active compounds read low 1.01 | locus YLR027C, strain aat2, active compounds read low 1.01 | locus YLR039C, strain RIC1, active compounds read low 1.09 | locus YLR058C, strain SHM2, active compounds read low 1.01 | locus YLR102C, strain apc9, active compounds read low 1.02 | locus YLR113W, strain HOG1, active compounds read low 0.94 | locus YLR221C, strain rsa3, active compounds read low 0.964 | locus YLR258W, strain gsy2, active compounds read low 0.979 | locus YLR262C, strain YPT6 (second series), active compounds read low 0.997 | locus YLR262C, strain YPT6, active compounds read low 1.12 | locus YLR268W, strain sec22, active compounds read low 1.04 | locus YLR320W, strain mms22, active compounds read low 0.984 | locus YLR330W, strain CHS5, active compounds read low 1.02 | locus YLR342W, strain FKS1 (second series), active compounds read low 1.01 | locus YLR342W, strain FKS1, active compounds read low 1 | locus YLR357W, strain rsc2, active compounds read low 1.01 | locus YLR370C, strain arc18, active compounds read low 0.979 | locus YLR371W, strain rom2, active compounds read low 1.03 | locus YLR384C, strain iki3, active compounds read low 1 | locus YLR418C, strain cdc73, active compounds read low 1.06 | locus YML016C, strain PPZ1, active compounds read low 1.01 | locus YML032C, strain rad52, active compounds read low 1.03 | locus YML120C, strain ndi1, active compounds read low 0.981 | locus YML124C, strain tub3, active compounds read low 1.02 | locus YMR058W, strain fet3, active compounds read low 1.01 | locus YMR078C, strain ctf18, active compounds read low 1.02 | locus YMR125W, strain sto1, active compounds read low 0.995 | locus YMR129W, active compounds read low 1 | locus YMR205C, strain PFK2, active compounds read low 0.992 | locus YMR223W, strain ubp8, active compounds read low 1.02 | locus YMR231W, strain pep5, active compounds read low 1.01 | locus YMR307W, strain GAS1, active compounds read low 1.01 | locus YNL067W, strain RPL9B, active compounds read low 1.02 | locus YNL071W, strain lat1, active compounds read low 1.01 | locus YNL183C, strain NPR1, active compounds read low 0.91 | locus YNL209W, strain ssb2, active compounds read low 0.996 | locus YNL233W, strain BNI4, active compounds read low 1.01 | locus YNL248C, strain rpa49, active compounds read low 1.03 | locus YNL250W, strain rad50, active compounds read low 1.03 | locus YNL271C, strain bni1, active compounds read low 1.02 | locus YNL298W, strain CLA4, active compounds read low 1.03 | locus YNL307C, strain MCK1, active compounds read low 1.07 | locus YNL322C, strain KRE1 (second series), active compounds read low 0.997 | locus YNR049C, strain mso1, active compounds read low 1 | locus YNR052C, strain pop2, active compounds read low 1.03 | locus YOL012C, strain htz1 0.664 | locus YOL147C, strain pex11, active compounds read low 1.02 | locus YOR001W, strain rrp6, active compounds read low 1.02 | locus YOR061W, strain CKA2, active compounds read low 1 | locus YOR069W, strain VPS5, active compounds read low 1.01 | locus YOR070C, strain gyp1, active compounds read low 0.997 | locus YOR080W, strain dia2, active compounds read low 1 | locus YOR083W, strain WHI5, active compounds read low 0.997 | locus YOR106W, strain vam3, active compounds read low 1.01 | locus YOR136W, strain idh2, active compounds read low 1.05 | locus YOR144C, strain elg1, active compounds read low 1.02 | locus YOR184W, strain ser1, active compounds read low 1.03 | locus YOR231W, strain MKK1, active compounds read low 0.965 | locus YOR265W, strain rbl2, active compounds read low 1.01 | locus YOR270C, strain vph1, active compounds read low 0.943 | locus YOR290C, strain snf2, active compounds read low 0.996 | locus YOR316C, strain cot1, active compounds read low 1.03 | locus YPL051W, strain arl3, active compounds read low 0.997 | locus YPL078C, strain atp4, active compounds read low 1.01 | locus YPL106C, strain sse1, active compounds read low 0.967 | locus YPL240C, strain hsp82, active compounds read low 0.99 | locus YPL256C, strain CLN2, active compounds read low 0.933 | locus YPR119W, strain clb2, active compounds read low 1.01 | locus YPR141C, strain kar3, active compounds read low 1.02 | locus YPR163C, strain tif3, active compounds read low 1.05 | locus YPR167C, strain met16, active compounds read low 1.04 | strain wtn01, active compounds read low 1.01
